Measurements: ChEMBL document CHEMBL3988442, “University of Dundee, Small-Polar-MMV Screening Library” (2021)

Assays:
[1] = molecular target: T1, Aspartate--tRNA(Asp/Asn) ligase (Mycobacterium tuberculosis (strain ATCC 25618 / H37Rv)) (UniProt P9WFW3); assay: Assay for Asp RNA synthetase-1 from Mycobacterium tuberculosis; format: functional; design: scale not given: direction of the effect not stated beside the values; conditions: 30 µM; further: in the data most compounds retested in dose-response had high values
T1 sequence (whole entry): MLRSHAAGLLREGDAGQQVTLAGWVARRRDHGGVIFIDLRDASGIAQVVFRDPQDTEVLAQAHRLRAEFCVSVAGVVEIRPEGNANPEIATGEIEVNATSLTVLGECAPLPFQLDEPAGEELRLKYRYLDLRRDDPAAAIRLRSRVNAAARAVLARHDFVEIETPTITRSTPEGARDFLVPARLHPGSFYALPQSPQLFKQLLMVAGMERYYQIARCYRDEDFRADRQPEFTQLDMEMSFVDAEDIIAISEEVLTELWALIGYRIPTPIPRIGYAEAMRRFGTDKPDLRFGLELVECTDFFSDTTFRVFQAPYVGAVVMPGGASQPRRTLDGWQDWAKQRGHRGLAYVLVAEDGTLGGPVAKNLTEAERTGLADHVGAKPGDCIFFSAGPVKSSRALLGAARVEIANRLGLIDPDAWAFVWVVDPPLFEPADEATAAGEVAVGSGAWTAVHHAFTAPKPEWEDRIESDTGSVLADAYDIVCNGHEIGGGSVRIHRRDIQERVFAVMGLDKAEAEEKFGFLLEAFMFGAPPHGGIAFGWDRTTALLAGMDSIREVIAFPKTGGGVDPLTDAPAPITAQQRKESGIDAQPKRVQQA

[2] = molecular target: Shiga toxin 2 (Escherichia coli O157:H7) (UniProt P09385+P09386); assay: E. coli 0.157:H7 Shiga Toxin SOP - stx2 screening assay; format: functional; design: scale not given: direction of the effect not stated beside the values; conditions: 30 µM

SMILES | Percent Effect [1] [%] | Percent Effect [2] [%]
COc1cccc(N2CCN(Cc3ncc[nH]3)CC2=O)c1 | 0.446 | -4.16
O=C(c1ccco1)N1C[C@H]2CCCN(CC3CCOCC3)[C@H]2C1 | 11.5 | 2.22
CCNC(=O)C1CCN(Cc2csc(-c3ccc(C)o3)n2)CC1 | 6.68 | -30.3
CC(C)C1CN(c2ncccn2)CCC(=O)N1Cc1ccc(F)cc1 (configuration not stated) | 3.51 | 3.8
Cn1ccnc1CN1CCC2(CC1)CN(CC1CC1)C(=O)CO2 | 2.11 | -17.7
CCC(CNC(=O)Nc1cnn(CC)c1)N1CCCC1 (configuration not stated) | -2.08 | 1.4
Cc1[nH]ccc1C(=O)Nc1cccc(CN2CCC(CO)CC2)c1 | -1.71 | -43.9
Cc1n[nH]c(C2CN(CC(=O)NCCc3ccsc3)CCO2)n1 (configuration not stated) | -3.33 | 7.26
O=S(=O)(NCC1CCOc2ccccc2C1)N1CCOCC1 (configuration not stated) | 6.99 | -16
O=C(CCc1cc(O)no1)N1CCCC(COc2ccc(F)cc2)C1 (configuration not stated) | -2.45 | -19.8
O=S(=O)(NCC1CCN(c2cnccn2)CC1)c1c(F)cccc1F | -2.55 | 4.65
CCN(C)c1ncnc2c1CCN(C(=O)c1ccno1)CC2 | 7.02 | -5.46
CN(C)CC1CN(Cc2coc(-c3cccs3)n2)CCO1 (configuration not stated) | 2.66 | -25.6
COc1ccccc1CNC(=O)C1=NN(c2ccc(C)cc2)C(=O)CN1 | 17.6 | 11
CNC(=O)c1cccc(C2CNCCN2C(C)=O)c1 (configuration not stated) | -2.04 | -2.23
CCOCC1CN(C(=O)CS(C)(=O)=O)Cc2cnn(C)c21 (configuration not stated) | 1.19 | -6.98
CC(C)CNC(=O)Nc1ccc(CN2CCOC2=O)cc1 | 1.75 | -53.2
O=C(CC1CC1)NCc1cn2c(n1)CN(CC1CC1)CC2 | 4.87 | -4.42
Cc1ccc(CN2CCc3c(C(=O)N(C)C)nn(C)c3C2)s1 | 1.82 | 3.56
CCC(C)NC(=O)Nc1ccc(CN2CCOC2=O)cc1 (configuration not stated) | -0.167 | -47.4
OCCn1cc(CN2CCN(CCOc3ccccc3)CC2)cn1 | 0.728 | 13.3
CN1CCN(Cc2ccccc2CNC(=O)c2ccc(Br)cc2)CC1 | -0.466 | 0.652
O=C(CCCOc1ccc(F)cc1)N1CCCC(n2cccn2)C1 (configuration not stated) | -0.115 | 7.54
Cc1ccc(NC(C)C(=O)NCc2cccs2)cc1C (configuration not stated) | 3.13 | -30.8
COc1ccc(CNCC2CC2)cc1F | 2.55 | 28.8
CN(C)C(=O)CN1CCC2(CCCN(Cc3cccn3C)C2)C1=O (configuration not stated) | 2.49 | -13.9

SMILES | Percent Effect [1] [%] | Percent Effect [2] [%]
c1ccc(CN2CC[C@@H]3O[C@H](COCc4ccncc4)CC[C@@H]32)nc1 | -0.574 | -18
O=C1CCCCN1c1cccc(CNC2CCCC2)c1 | -0.259 | 18
Cc1nc(C)n(CC2CN(c3nnc(C)c(C)c3C#N)CCO2)n1 (configuration not stated) | -1.7 | 27.3
CCc1nccn1C1CCCN(C(=O)Cc2n[nH]c3ccccc23)C1 (configuration not stated) | 0.83 | 13.1
CS(=O)(=O)NCc1ncn2c1CN(C(=O)CC1CCCC1)CCC2 | -2.09 | -6.05
O=C(O)c1cc(S(=O)(=O)Nc2cc(F)ccc2F)cc2c1OCCO2 | -2.5 | 31.1
CC(C)c1cc(NC(=O)CN2CCc3c(nc(C(C)C)n3C)C2)on1 | -3.67 | -13.4
CC(=O)N1CCC(Cc2cnc(-c3c(C)n[nH]c3C)cn2)C1 (configuration not stated) | -11.6 | -7.52
Cc1cc(N2CCN(C(=O)c3cc(Cl)c[nH]3)CC2)nc(N)n1 | 3.4 | -96.7
COC(=O)c1ccc2ccn(CC3CCNC3)c(=O)c2c1 (configuration not stated) | 3.08 | -45.4
CC(Oc1ccccc1C(F)(F)F)C(=O)NS(=O)(=O)C(C)C (configuration not stated) | -4.49 | 4.69
O=C(NCCN1CCCCC1)c1nc(-c2ccc3cc[nH]c3c2)no1 | 6.42 | -77.4
CCn1cnnc1CNC(=O)CCC(=O)c1ccc2c(c1)OCCO2 | 4.55 | 13.7
CCc1n[nH]c(C2CN(C(=O)c3cnc(C)s3)CCO2)n1 (configuration not stated) | -6 | -8.48
COc1cc(C)nc(N2CCN(Cc3nccn3C)CC2)n1 | -1.39 | -9.36
CC(C)NS(=O)(=O)c1cc(C(=O)O)cc(-c2ccccc2CN(C)C)c1 | 1.25 | -13.2
COc1ccc(CCN2CCCC(CN(C)Cc3ccc(C)o3)C2)cc1 (configuration not stated) | -1.25 | -11.5
O=C(c1cncc(Br)c1)N1CCC(O)(Cn2ccc3ccncc32)CC1 | 3.38 | -12.7
Cc1ccc(NS(=O)(=O)CC2=NC(=O)n3cccc3C2=O)cc1 | -1.02 | -73.8
COc1ccc(C(CO)NC(=O)Nc2cccc(C#N)c2)cc1 (configuration not stated) | 3.45 | -32.6
CC(C)n1cnc2c1C(C(=O)NCCC#N)N(Cc1ccccc1)CC2 (configuration not stated) | -1.11 | -31.8
c1ccc(-c2nc(CNC3CCc4ncnn4C3)co2)cc1 (configuration not stated) | -3.79 | -10.8
COCC1COCCC12CCN(C(=O)CCc1ccccc1)CC2 (configuration not stated) | 3.96 | -14.9
Cc1cccc(CN2C[C@@H]3COC[C@]3(CNC(=O)c3ccsc3)C2)n1 | -2.88 | -15.8
Cc1ccc(CC(=O)N2Cc3nccn3CC(CN(C)C)C2)cc1 (configuration not stated) | 1.66 | 5.05
Cc1cn2c(n1)CCC(NC(=O)c1cc(C(C)C)no1)C2 (configuration not stated) | -4.01 | -5.41

SMILES | Percent Effect [1] [%] | Percent Effect [2] [%]
CCc1nccn1C1CCCN(C(=O)c2cnn3ccc(C)nc23)C1 (configuration not stated) | 0.632 | 11.2
CC(=O)N(Cc1noc(C2CC2)n1)C1CCN(Cc2ccncc2)C1 (configuration not stated) | 1.34 | -5.75
CCCN1CCC(N(Cc2ncc(C)o2)C(C)=O)C1 (configuration not stated) | 2.38 | 2.8
Cc1cccnc1NC(=O)NC(C)Cn1cccn1 (configuration not stated) | -3.52 | 15.4
COc1cc(CNC(=O)CNc2cc(Cl)ccc2OC)ccn1 | 3.88 | 20.6
CC(=O)NCC(=O)N1C[C@H](OCc2cccnc2)[C@H]2COC[C@H]21 | -1.31 | -22.3
O=C(c1cccnc1N1CCOCC1)N1CCCC1Cn1cccn1 (configuration not stated) | -2.94 | 31.6
Cc1nn(C)c2c(NCc3ccccc3F)nc(C3CC3)nc12 | 12.5 | -20.5
CCc1nccn1C1CCCN(C(=O)c2cn3c(C)cccc3n2)C1 (configuration not stated) | -4.04 | 4.17
O=C(c1cn(-c2ccccc2Cl)nn1)N1CCCSCC1 | 0.212 | 5.41
COc1ccc(C2(CNC(C)c3nnc(C)o3)CCCCC2)cc1 (configuration not stated) | 2.67 | -2.63
Cc1cccc(COC[C@@H]2CC[C@H]3[C@H](CCN3Cc3ccco3)O2)n1 | -0.843 | -16.8
Cn1cc(CN2CCc3nc(-c4ccccn4)nc(O)c3C2)cn1 | -5.28 | -24.6
CCN(CC)C(=O)c1nnn(-c2ccc(C)cc2)c1C1CC1 | -1.37 | -1.32
CS(=O)(=O)NCC1CCCN(C(=O)c2ccc(Cl)o2)C1 (configuration not stated) | 1.23 | -7.98
O=C1CCC2(CCCN(c3ncc(F)cn3)CC2)N1CC1CC1 (configuration not stated) | -1.91 | -3.81
CCOCCCn1c(NC(=O)c2ccc(C)nc2)nc2ccccc21 | -3.79 | 14.9
Cc1ccc(C(C)NC(=O)Cc2c(C)nc3c(c2C)c(=O)[nH]n3C)o1 (configuration not stated) | 18.6 | -15.3
CN(C)C(=O)Cc1nc(CN2CCOC(Cn3cccn3)C2)cs1 (configuration not stated) | -3.5 | -20.8
Cc1cc(C)n(CC2CCCCN2C(=O)c2cnn(C)c2)n1 (configuration not stated) | -5.01 | -14
CCN1CCC2(CCC(=O)N2Cc2cccc(C)n2)CC1 | -3.94 | 1.16
Cc1nccn1-c1cccc(C2CCCN(C3CCCCC3)C2)n1 (configuration not stated) | -3.11 | -8.84
Cc1ccc(CN2CCC3(CC(C(=O)NCC4CC4)=NO3)C2)cc1C (configuration not stated) | 7.45 | -15.5
Cc1oc(C)c(C(=O)NCc2ccccn2)c1C | -4.72 | 26.9
O=C1NC2(CCN(Cc3cccnc3)CC2)CC1c1ccncc1 (configuration not stated) | 7.31 | -19.6
OC1CCN(Cc2c(C3CCCNC3)[nH]c3ncccc23)CC1 (configuration not stated) | 7.49 | -0.778

SMILES | Percent Effect [1] [%] | Percent Effect [2] [%]
O=C(Nc1ccc(CCN2CCC(O)CC2)cc1)C1CCOCC1 | -1.86 | -38.6
CC(=O)N1CCN(Cc2csc(-c3cnn(C)c3)n2)CC1 | -1.03 | -1.47
Cc1ccc(S(=O)(=O)N2CSCC2C(=O)N(C)C2CC2)cc1Cl (configuration not stated) | 3.03 | 19.2
Cc1scc(C(=O)N2CCC3(CC(=O)NC3=O)C2)c1-c1ccccc1 (configuration not stated) | 0.19 | 8.3
Cc1cc(C(=O)N2CCCCC2C)ccc1NCC(=O)N1CCOCC1 (configuration not stated) | -12.3 | -49.1
COc1ccnc(N2CCN(C(=O)c3csc(C4CC4)n3)CC2)n1 | -0.494 | -2.7
Cc1noc(C(C)C)c1C(=O)NS(=O)(=O)c1ccc2c(c1)OCCCO2 | 2.22 | -0.248
Cc1cccc(C(=O)N2CCCCC2c2ccc(CN(C)C)cc2)n1 (configuration not stated) | -2.28 | 13.7
CCn1nccc1CNC(=O)C1CC1 | 11 | -39.4
COCc1cccc(C(=O)N2CCCCC2c2nccs2)c1 (configuration not stated) | -3.8 | 18.2
Cc1noc([C@@]23CCO[C@@H]2CCN(C(=O)C2CCOCC2)C3)n1 | 0.117 | -4.33
Cc1noc(C)c1C(=O)N1CC[C@H]2C[C@@H](c3ccncn3)O[C@@H]2C1 | 2.79 | 3.86
c1cc2nc(C3CCN(CC4CC4)CC3)nn2cc1N1CCCC1 | -1.69 | -3.75
O=C1CCC2(CCN(Cc3ccc(F)cc3)CC2)N1Cc1ccccc1 | -0.182 | 6.77
CCN1CCn2c(C)cnc2C12CCN(C(=O)CC(C)C)CC2 | 1.31 | -0.923
Cc1ccc(N(CC(=O)c2ccc(Br)cc2)C2=NCCCCC2)cc1 | 0.479 | -13.7
COCCCN(CCOC)C(=O)Nc1ccc(C)cc1C | 0.599 | 1.16
Cc1cc(-c2nnn(CCC(N)=O)n2)ccc1F | -0.912 | -20.8
Cc1nnc(N2CC[C@H]3C[C@@H](C(=O)NC4CCCC4)O[C@H]3C2)s1 | 0.29 | -4.68
Cn1nc(CNC(=O)C2CC2)cc1C1CC1 | -2.99 | -14.8
Cc1ncc2c(n1)CCCC2NC(=O)c1ccncc1 (configuration not stated) | 2.71 | -63.8
O=C1CC(N(C(=O)c2ccc3[nH]c4c(c3c2)CCCC4)C2CC2)C(=O)N1 (configuration not stated) | 1.2 | -28.8
O=C(NCCCOCC1CCCO1)c1cccnc1N1CCCC1 (configuration not stated) | -1.51 | -14.1
